iPSC survival up = enhancers of single-cell hiPSC survival, primary screen, ATPlite luminescence | actives 0.044% (n = 360,000) | survival enhancement, % at 20 µM | AID 602274, 2012 | 100% = ROCK inhibitor wells, 0% = DMSO; in the data active = survival enhancement above about 18%;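 also: cells exposed to compounds for 16 hours before the ATP read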
DAGLB inh = DAGLB lipase inhibitors, primary screen, biochemical, fluorescence, HTS | HEK293T DAGLB membrane lysate, EnzChek fluorogenic substrate | inhibition, % at 5.17 µM | actives 0.059% (n = 340,000); in the data active = inhibition above about 34%;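 also: 0% = enzyme with vehicle and 100% = wells lacking enzyme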
ANO1 block = TMEM16A chloride channel inhibitors, primary screen, cell-based, HTS; HEK293 TMEM16A/YFP iodide influx fluorescence, ionomycin; actives 1.2% (n = 310,000); normalized B-score (activity score, 25-100; higher = stronger inhibition) at 10 µM; AID 588511, 2011; Anoctamin-1 (Mus musculus), Q8BHY3;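 active = ratio plate-corrected score three or more library SD toward inhibition, starting fluorescence score within five deviations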;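 also: score derived from kinetic fluorescence span divided by baseline fluorescence per well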
ABCB6 inh MLPCN = ABCB6 transporter inhibitors, primary screen, K562-ABCB6 cells, flow cytometry, MLPCN library. ATP-binding cassette sub-family B member 6 (Homo sapiens), Q9NP58. K562-ABCB6 porphyrin accumulation, 1 h; active compounds read low. fluorescence ratio to DMSO, % at 10 µM. actives 0.19% (n = 360,000);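 active = fluorescence ratio to DMSO below 75%, the collection mean minus 3 SD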;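 also: signal is porphyrin accumulated inside mitochondria; 100% equals median channel fluorescence of DMSO control wells; lower ratio means ABCB6 inhibition with less porphyrin fluorescence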
TMEM16A act = TMEM16A chloride channel activators or potentiators, primary screen, cell-based, HTS. HEK293 TMEM16A/YFP-H148Q/I152L, iodide quench fluorescence; active compounds read low. B-score at 10 µM. actives 0.3% (n = 340,000). AID 623877, 2012;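 active = fluorescence-ratio B-score plate-corrected deviation score at least 3 library SD below zero, with starting fluorescence score within 5 deviations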;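 also: channel opened by trigger with iodide after compound preincubation; score built on the fluorescence ratio of max minus min over baseline; more negative score means more quench and so TMEM16A activation or potentiation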
TMEM16A reconf = TMEM16A chloride channel inhibitors, confirmation, cell-based, re-confirmation | shares compounds with ANO1 block | HEK293 TMEM16A/YFP-H148Q, iodide quench fluorescence; ionomycin added to raise cell calcium | inhibition, % at 10 µM | actives 39% (n = 2,300);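 active = mean duplicate percent inhibition, scaled so buffer wells are 0 and the reference blocker 100, over three buffer SD above buffer mean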
HEK293 Ca mobil = calcium mobilization in TMEM16A/YFP HEK293 cells, confirmation, counter-screen for TMEM16A inhibitor project | shares compounds with ANO1 block | Fluo4 calcium mobilization | calcium response (% of ionomycin), % at 10 µM | actives 2% (n = 2,300);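 active = duplicate-averaged calcium signal over 20% of the ionomycin maximum, relative to buffer baseline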;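 also: each well's signal is peak minus trough fluorescence divided by its pre-addition baseline; 0% = buffer wells and 100% = ionomycin wells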
Parental YFP cnt = iodide YFP quench changes in parental YFP-HEK293, counter-screen for TMEM16A inhibitor project, cell-based | shares compounds with ANO1 block | ionomycin | YFP ratio F(max-min)/F0 at 10 µM | 2,300 tested, under 10 active | AID 652233, 2013;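 active = yellow fluorescent protein signal ratio exceeding the buffer control mean by over 5 SD of those controls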;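 also: ratio is mean of duplicate wells from kinetic YFP trace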
ClC-1 inh = ClC-1 chloride channel inhibition, selectivity assay for TMEM16A inhibitor project, cell-based, voltage-dependent ClC-1; shares compounds with ANO1 block; CHO ClC-1-YFP, iodide influx fluorescence quench; iodide control reads 0, buffer control 100; ratio percent, % at 10 µM; 2,300 tested, under 10 active; AID 652236, 2013;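 active = duplicate-mean ratio percent above the mean of iodide-only control wells, which defines zero, plus 5 of their SD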;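 also: higher percent means stronger block of ClC-1 iodide influx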
Starred values were filed as active, the others as inactive; i = inactive; . = no result shown. The list is not random: actives were taken first. Their share in the collection is about 1.5%.

SMILES	iPSC survival up	DAGLB inh	ANO1 block	ABCB6 inh MLPCN	TMEM16A act	TMEM16A reconf	HEK293 Ca mobil	Parental YFP cnt	ClC-1 inh
Nc1nn(S(=O)(=O)c2cccc3nsnc23)cc1-c1ccc(Br)cc1	-1	-1	25*	98	i	i	i	-1	2
C=CCCC(=O)NC1CCCc2c1cnn2-c1ccccc1F (stereo unspecified)	0	-1	i	98	i	.	.	.	.
C[C@H]1Cn2cnc(C(=O)Nc3cccc(Cl)c3)c2C(=O)N1	-1	-3	.	102	.	.	.	.	.
Cn1cc(Cl)c(C(=O)OCC(=O)Nc2cccc(Cl)c2)n1	5	0	.	101	i	.	.	.	.
CC1C/C(=N/N=C2/NC(=O)CS2)CC(C)(C)C1 (stereo unspecified)	0	1	100*	95	i	i	i	-1.2	-13
CCOC(=O)c1ccc(NC(=S)NCCc2ccccc2F)cc1	-1	-8	100*	102	i	20%*	i	-1.2	-17
CCCc1nc2ccc(Cl)cn2c1Cc1ccccc1OC	1	.	.	102	.	.	.	.	.
N#CC(C#N)=C1CCCc2sccc21	0	0	.	96	i	.	.	.	.
CCC1c2ccc(C)n2CCN1C(=O)Nc1cc(Cl)ccc1OC (stereo unspecified)	2	-1	i	131	i	16%*	i	-0.98	-10
O=C(O)C[C@H]1c2cc(F)ccc2S(=O)(=O)N1Cc1ccccc1	3	-1	i	102	i	.	.	.	.
O=C(c1cc(COc2ccc3ncccc3c2)on1)N1CCCC1	0	0	25*	98	i	26%*	i	-1.1	-26
CC(=O)c1ccc(NC(=O)CCc2nnc3ccc(N4CCC5(CC4)OCCO5)nn23)cc1	0	1	i	97	i	.	.	.	.
Cc1cccc2sc(NNC(=O)c3cc(=O)c4ccccc4o3)nc12	-1	13	i	120	i	.	.	.	.
Cc1cc(Cl)c(S(=O)(=O)N2CCN(c3ccc(F)cc3)CC2)cc1OCC(N)=O	6	-2	i	108	i	.	.	.	.
O=c1c2c([nH]c3ccccc13)CCCCCC2	-1	-1	25*	93	i	i	i	-1.1	-14
O=C1CC(c2ccc(O)cc2)Oc2cc(O)cc(O)c21 (stereo unspecified)	-1	4	i	98	i	.	.	.	.
Cc1cc(C(F)(F)F)c(C#N)c(N2CCOCC2)n1	-2	0	100*	98	i	i	i	-1.2	-12
CCCN(CCC)c1nc(NC2CCN(C(=O)OCC)CC2)nc(OC)n1	-1	-5	25*	87	i	i	i	-1.1	-9
COC(=O)N1CCCCC1c1cc(C(=O)N2CCOCC2)no1 (stereo unspecified)	-4	.	.	96	.	.	.	.	.

Bioassay records as filed in PubChem.
